This note sets out measurements from ChEMBL document CHEMBL1961873, “Compounds: GSK PKIS; Assays: Nanosyn kinase panel” (2012).

In assay [1] the target is T1, Serine/threonine-protein kinase D2 (Homo sapiens) (UniProt Q9BZL6).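 Also: mean value of PRKD2 inhibition, from the GSK PKIS screening panel.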
T1 sequence (whole entry): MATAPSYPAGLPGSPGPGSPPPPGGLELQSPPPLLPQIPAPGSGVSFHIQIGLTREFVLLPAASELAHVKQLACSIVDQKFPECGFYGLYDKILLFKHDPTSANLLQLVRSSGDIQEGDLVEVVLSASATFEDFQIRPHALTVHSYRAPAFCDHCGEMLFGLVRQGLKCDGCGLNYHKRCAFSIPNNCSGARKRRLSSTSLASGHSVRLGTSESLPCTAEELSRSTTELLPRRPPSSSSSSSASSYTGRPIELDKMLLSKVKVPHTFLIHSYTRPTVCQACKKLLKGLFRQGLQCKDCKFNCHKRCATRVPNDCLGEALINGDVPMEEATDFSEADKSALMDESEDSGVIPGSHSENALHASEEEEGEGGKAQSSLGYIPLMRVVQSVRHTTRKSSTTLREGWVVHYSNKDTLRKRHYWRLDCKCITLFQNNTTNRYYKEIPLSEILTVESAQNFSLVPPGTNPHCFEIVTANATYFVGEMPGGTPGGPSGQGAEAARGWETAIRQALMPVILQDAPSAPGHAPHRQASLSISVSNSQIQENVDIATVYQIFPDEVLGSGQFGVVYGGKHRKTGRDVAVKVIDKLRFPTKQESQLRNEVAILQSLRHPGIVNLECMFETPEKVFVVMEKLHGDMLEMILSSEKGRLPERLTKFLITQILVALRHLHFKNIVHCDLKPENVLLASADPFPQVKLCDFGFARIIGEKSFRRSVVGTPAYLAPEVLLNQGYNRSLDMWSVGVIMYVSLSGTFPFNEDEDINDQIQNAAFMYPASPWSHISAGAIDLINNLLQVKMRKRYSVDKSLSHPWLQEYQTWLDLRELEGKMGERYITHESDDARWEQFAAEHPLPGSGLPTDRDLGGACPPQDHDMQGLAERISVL
As to conditions: at 1 µM.

The target in assay [2] is T2, Serine/threonine-protein kinase D3 (Homo sapiens) (UniProt O94806).
T2 sequence (whole entry): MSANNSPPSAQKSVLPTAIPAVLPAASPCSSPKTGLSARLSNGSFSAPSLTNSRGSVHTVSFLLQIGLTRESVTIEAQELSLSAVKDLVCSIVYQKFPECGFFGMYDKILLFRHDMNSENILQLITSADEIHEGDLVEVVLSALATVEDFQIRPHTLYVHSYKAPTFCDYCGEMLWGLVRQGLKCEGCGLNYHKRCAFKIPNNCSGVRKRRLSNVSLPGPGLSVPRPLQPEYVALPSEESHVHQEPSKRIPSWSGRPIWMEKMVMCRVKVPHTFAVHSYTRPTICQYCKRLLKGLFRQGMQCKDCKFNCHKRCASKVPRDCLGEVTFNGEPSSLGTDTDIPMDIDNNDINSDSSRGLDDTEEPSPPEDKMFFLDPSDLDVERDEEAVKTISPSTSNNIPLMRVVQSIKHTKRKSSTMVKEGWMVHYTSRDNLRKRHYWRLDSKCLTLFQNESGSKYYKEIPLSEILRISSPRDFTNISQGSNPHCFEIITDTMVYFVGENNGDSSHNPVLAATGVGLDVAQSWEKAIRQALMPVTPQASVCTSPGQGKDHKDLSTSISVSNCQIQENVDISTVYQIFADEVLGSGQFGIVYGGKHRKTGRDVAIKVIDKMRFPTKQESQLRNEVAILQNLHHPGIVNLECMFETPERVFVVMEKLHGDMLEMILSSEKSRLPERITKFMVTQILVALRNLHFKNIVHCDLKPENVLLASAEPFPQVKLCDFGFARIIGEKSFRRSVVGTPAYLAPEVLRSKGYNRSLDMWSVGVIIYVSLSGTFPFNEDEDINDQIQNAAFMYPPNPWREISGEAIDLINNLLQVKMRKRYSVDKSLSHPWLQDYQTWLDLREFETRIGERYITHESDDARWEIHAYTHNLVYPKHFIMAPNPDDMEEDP
As to conditions: at 0.1 µM.

The target of assay [3] is T2, Serine/threonine-protein kinase D3 (Homo sapiens). As to conditions: at 1 µM.
Assay [4] has as its target T3, cGMP-dependent protein kinase 1 (Homo sapiens) (UniProt Q13976).
T3 sequence (whole entry): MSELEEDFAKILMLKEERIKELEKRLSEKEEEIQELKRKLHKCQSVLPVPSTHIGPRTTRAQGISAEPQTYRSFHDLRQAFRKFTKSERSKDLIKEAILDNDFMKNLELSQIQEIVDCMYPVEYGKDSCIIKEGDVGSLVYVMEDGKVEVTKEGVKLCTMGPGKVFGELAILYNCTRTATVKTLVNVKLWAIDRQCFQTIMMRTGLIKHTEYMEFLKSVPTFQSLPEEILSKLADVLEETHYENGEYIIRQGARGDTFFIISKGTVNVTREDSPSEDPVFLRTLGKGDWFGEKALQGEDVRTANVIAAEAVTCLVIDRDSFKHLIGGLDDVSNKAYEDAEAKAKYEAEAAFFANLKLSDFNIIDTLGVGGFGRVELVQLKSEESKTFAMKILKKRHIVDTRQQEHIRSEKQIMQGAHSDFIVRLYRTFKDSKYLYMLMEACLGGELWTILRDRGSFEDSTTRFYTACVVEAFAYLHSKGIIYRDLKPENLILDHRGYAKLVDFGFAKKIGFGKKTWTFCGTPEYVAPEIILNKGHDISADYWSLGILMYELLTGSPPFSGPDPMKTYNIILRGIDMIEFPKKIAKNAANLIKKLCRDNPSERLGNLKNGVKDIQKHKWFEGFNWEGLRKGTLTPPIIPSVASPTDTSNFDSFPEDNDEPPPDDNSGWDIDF
Conditions: at 0.1 µM.

Assay [5] concerns the target T3, cGMP-dependent protein kinase 1 (Homo sapiens). Conditions: at 1 µM.
Assay [6] addresses T4, cGMP-dependent protein kinase 2 (Homo sapiens) (UniProt Q13237).
T4 sequence (whole entry): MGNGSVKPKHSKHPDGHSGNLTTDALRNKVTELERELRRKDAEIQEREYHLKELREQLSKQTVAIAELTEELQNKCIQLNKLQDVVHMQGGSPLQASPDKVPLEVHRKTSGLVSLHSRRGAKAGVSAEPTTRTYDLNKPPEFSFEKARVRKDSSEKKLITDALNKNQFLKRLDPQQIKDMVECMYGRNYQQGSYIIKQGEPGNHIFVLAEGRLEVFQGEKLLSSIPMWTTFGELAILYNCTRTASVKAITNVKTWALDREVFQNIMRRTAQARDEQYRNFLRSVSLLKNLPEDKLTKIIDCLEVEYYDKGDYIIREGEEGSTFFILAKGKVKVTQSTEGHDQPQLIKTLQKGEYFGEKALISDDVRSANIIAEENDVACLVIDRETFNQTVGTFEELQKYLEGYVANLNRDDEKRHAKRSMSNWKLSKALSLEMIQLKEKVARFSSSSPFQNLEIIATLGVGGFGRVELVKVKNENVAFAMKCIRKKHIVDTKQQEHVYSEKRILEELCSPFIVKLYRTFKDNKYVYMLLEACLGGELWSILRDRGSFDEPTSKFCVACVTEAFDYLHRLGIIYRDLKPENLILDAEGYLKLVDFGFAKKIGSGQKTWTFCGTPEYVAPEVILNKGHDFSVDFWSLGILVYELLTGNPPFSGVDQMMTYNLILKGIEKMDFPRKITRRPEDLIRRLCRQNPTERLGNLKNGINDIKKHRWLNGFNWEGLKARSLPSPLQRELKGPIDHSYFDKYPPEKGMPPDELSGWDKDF
Conditions: at 0.1 µM.

Assay [7] has as its target T4, cGMP-dependent protein kinase 2 (Homo sapiens). Conditions: at 1 µM.
Assay [8] has as its target T5, cAMP-dependent protein kinase catalytic subunit PRKX (Homo sapiens) (UniProt P51817).
T5 sequence (whole entry): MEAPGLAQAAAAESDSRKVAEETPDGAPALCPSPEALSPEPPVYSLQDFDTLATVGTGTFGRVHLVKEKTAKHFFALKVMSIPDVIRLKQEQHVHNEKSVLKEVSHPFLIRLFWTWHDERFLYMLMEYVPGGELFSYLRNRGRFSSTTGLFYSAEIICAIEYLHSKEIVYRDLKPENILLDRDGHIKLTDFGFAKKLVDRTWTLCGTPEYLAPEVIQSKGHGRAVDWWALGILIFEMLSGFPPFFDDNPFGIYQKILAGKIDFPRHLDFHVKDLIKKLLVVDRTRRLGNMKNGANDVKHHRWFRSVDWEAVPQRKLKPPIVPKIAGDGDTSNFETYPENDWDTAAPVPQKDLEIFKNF
Conditions: at 0.1 µM.

Assay [9] addresses T5, cAMP-dependent protein kinase catalytic subunit PRKX (Homo sapiens). Conditions: at 1 µM.
In assay [10] the target is Rho-associated protein kinase 1 (Homo sapiens) (UniProt Q13464). As to conditions: at 0.1 µM.
Rho-associated protein kinase 1 (Homo sapiens), sequence (Q13464 2-1354 limits assumed): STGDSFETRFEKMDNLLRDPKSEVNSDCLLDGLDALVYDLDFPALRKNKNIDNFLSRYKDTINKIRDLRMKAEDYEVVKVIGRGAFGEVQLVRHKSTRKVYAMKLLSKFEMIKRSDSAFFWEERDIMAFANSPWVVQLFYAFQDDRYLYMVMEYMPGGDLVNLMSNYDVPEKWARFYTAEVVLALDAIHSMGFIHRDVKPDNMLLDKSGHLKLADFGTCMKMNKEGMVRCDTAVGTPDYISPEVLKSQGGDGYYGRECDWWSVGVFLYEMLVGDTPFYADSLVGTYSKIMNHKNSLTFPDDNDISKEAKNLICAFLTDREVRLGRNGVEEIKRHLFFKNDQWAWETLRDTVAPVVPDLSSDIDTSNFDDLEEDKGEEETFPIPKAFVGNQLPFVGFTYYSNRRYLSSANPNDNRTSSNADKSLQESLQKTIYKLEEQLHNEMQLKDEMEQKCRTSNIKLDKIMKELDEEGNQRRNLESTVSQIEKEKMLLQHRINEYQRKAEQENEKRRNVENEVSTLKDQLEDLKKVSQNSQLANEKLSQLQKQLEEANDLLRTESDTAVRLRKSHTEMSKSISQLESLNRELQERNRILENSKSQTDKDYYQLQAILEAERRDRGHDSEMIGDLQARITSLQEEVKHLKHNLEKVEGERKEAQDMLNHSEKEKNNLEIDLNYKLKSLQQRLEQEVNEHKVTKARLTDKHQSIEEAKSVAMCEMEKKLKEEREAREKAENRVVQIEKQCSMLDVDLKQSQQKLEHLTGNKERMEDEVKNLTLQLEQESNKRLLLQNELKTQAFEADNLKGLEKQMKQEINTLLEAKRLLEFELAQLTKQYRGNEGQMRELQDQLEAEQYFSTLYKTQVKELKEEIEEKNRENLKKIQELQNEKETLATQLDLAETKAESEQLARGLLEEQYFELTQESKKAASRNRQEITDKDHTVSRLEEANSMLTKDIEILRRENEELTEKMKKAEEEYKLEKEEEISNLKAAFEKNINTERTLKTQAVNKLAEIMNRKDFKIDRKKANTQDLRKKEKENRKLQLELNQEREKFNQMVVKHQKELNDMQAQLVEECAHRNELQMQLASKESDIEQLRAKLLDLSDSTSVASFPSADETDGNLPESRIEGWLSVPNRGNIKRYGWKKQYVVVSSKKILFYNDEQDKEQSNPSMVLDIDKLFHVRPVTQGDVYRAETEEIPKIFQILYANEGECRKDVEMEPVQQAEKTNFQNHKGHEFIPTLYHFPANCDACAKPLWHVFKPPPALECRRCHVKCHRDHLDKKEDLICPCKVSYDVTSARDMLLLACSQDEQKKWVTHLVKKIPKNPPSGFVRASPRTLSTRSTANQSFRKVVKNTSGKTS
For assay [11] the target is unchanged. Conditions: at 1 µM.
In assay [12] the target is Rho-associated protein kinase 2 (Homo sapiens) (UniProt O75116). As to conditions: at 0.1 µM.
For assay [13] the target is unchanged. As to conditions: at 1 µM.
The target of assay [14] is Ribosomal protein S6 kinase alpha-1 (Homo sapiens) (UniProt Q15418). Conditions: at 0.1 µM.
Ribosomal protein S6 kinase alpha-1 (Homo sapiens), sequence (Q15418 whole entry): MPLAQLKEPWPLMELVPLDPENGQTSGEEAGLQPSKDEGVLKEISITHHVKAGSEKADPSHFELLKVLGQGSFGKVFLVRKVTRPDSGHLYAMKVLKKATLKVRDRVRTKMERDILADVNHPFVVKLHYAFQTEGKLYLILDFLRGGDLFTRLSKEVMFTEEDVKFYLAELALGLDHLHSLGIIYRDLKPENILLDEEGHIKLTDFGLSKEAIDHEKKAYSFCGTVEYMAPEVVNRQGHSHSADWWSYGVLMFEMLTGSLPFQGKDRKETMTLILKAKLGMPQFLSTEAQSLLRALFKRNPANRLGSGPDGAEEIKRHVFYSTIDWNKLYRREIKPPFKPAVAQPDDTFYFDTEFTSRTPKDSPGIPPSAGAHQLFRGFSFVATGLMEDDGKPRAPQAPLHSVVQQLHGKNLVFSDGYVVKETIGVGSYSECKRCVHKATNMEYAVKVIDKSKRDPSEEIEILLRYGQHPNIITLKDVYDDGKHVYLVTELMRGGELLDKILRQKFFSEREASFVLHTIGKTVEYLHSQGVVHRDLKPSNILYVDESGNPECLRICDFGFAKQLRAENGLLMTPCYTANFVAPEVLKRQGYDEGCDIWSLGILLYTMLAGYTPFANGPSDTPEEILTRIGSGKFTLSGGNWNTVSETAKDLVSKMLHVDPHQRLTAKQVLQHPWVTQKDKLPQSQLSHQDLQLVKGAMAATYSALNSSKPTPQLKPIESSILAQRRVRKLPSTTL
The target is the same in assay [15]. Conditions: at 1 µM.
For assay [16], the target named is Ribosomal protein S6 kinase alpha-3 (Homo sapiens) (UniProt P51812). As to conditions: at 0.1 µM.
Ribosomal protein S6 kinase alpha-3 (Homo sapiens), sequence (P51812 whole entry): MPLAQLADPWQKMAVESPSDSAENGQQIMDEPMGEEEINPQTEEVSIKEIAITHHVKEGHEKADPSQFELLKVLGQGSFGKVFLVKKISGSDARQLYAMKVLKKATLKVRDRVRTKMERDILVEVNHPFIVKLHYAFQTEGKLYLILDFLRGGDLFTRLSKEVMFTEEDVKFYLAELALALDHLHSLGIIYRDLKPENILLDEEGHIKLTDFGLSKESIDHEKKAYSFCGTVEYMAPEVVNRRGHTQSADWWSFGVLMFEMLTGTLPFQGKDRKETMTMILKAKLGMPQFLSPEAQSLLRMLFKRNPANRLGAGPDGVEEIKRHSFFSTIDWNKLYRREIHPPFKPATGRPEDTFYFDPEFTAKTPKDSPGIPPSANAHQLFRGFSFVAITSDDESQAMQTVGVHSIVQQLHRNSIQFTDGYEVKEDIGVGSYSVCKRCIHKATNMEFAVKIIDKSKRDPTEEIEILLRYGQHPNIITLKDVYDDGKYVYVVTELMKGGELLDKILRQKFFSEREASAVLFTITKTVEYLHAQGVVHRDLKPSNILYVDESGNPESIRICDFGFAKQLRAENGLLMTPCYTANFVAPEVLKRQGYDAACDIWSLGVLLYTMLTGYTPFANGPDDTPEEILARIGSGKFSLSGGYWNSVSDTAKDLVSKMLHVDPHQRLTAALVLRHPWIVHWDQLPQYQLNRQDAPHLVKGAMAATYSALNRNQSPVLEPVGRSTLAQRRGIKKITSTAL
Assay [17] has the same target. As to conditions: at 1 µM.
The target of assay [18] is Ribosomal protein S6 kinase alpha-2 (Homo sapiens) (UniProt Q15349). As to conditions: at 0.1 µM.
Ribosomal protein S6 kinase alpha-2 (Homo sapiens), sequence (Q15349 whole entry): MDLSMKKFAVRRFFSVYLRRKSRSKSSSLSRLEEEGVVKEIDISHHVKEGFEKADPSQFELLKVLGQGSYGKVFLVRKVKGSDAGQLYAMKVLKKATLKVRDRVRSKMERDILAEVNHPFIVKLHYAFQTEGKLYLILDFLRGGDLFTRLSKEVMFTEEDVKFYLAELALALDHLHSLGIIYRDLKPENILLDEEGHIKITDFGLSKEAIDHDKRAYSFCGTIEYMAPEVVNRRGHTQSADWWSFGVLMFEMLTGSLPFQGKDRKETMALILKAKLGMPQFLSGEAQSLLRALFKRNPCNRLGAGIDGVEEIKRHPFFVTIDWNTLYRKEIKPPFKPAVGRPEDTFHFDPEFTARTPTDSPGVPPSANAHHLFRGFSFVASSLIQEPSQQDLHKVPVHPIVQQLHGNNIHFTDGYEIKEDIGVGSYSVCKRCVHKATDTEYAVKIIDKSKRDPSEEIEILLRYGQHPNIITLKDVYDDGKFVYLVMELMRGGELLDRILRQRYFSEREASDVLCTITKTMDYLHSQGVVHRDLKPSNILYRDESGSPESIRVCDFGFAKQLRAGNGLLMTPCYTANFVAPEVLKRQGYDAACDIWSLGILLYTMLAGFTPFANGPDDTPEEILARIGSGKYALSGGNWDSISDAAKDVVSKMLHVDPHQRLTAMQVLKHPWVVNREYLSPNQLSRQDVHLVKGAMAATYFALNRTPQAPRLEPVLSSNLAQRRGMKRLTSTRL
For assay [19] the target is unchanged. Conditions: at 1 µM.
Assay [20] has as its target Ribosomal protein S6 kinase alpha-6 (Homo sapiens) (UniProt Q9UK32). Conditions: at 0.1 µM.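 Also: reported value is the mean inhibition of RSK4, from the GSK PKIS kinase inhibitor screen.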

Ribosomal protein S6 kinase alpha-6 (Homo sapiens), sequence (Q9UK32 whole entry): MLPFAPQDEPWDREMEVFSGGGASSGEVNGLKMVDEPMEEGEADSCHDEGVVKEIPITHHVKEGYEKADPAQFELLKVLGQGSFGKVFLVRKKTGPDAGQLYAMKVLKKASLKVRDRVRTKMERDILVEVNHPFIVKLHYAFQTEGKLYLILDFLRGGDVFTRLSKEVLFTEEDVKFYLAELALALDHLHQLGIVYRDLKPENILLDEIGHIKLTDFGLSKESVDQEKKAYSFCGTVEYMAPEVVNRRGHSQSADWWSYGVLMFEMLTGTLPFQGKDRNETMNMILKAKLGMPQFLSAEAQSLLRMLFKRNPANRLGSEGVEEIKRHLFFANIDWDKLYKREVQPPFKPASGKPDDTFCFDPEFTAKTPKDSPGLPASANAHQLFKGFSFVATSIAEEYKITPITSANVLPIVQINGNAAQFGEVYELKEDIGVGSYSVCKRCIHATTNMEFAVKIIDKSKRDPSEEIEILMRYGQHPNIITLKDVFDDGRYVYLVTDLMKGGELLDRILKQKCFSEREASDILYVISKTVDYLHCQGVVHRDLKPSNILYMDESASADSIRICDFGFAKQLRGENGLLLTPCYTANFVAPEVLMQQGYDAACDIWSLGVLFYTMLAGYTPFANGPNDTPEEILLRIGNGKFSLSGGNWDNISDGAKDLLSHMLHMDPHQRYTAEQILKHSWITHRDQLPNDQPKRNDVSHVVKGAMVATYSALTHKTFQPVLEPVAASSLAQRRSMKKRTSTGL

Turning to `CS(=O)(=O)CCNCc1nc(-c2ccc3ncnc(Nc4ccc(OCc5cccc(C(F)(F)F)c5)cc4)c3c2)cs1`, the inhibition in [1] amounted to 0.2%; in assay [2], 0.92%; in [3], 2.19%; in assay [4], 0.49%; in assay [5] it was 2.23%; in assay [6] it was 0.51%. Besides, the inhibition in assay [7] is 1.54%; in assay [8], 0.7%; in assay [9], -0.71%; in assay [10] it was -0.53%; in assay [11], -0.55%; in [12], 0.87%. The inhibition in [13] was 1.92%; in assay [14], -1.01%; in assay [15] it was 0.29%; in assay [16], 1.21%; in assay [17], 1.84%; in assay [18] it was 1.45%. Moreover, the inhibition in [19] came to 2.09%; in assay [20], 0.32%.

In the case of `ON=C1CCc2cc(-c3nc(C4CCNCC4)[nH]c3-c3ccncc3)ccc21`, the inhibition in assay [1] is 9.97%; in assay [2], 1.39%; in assay [3] it was 8.68%; in assay [4] it was -0.33%; in [5] it was 1.76%; in [6], 0.54%. The inhibition in assay [7] is 2.55%; in [8], -0.73%; in assay [9], -2.69%; in assay [10] it was 0.17%; in [11] it was 0.82%; in [12], -1.08%. For the same molecule, the inhibition in assay [13] was -0.29%; in assay [14], -1.46%; in assay [15], -1.99%; in [16], -1%; in assay [17], -0.39%; in assay [18] it was 0.31%. In addition, the values for the inhibition in [19] and in assay [20] were 1.01% and 0.13%, respectively.

On to `NS(=O)(=O)c1ccc(Nc2cc(-c3cccc(O)c3)n[nH]2)cc1`, for which the inhibition in [1] was 7.41%; in assay [2], 6.55%; in assay [3] it was 8.42%; in assay [4], 5.01%; in assay [5], 5.23%; in assay [6] it was 3.66%. Further, the inhibition in [7] was 5.03%; in assay [8] it was 3.04%; in assay [9] it was 2.25%; in assay [10] it was 1.47%; in assay [11], 2.17%; in assay [12], 3.43%. Further, the inhibition in assay [13] came to 4.85%; in assay [14] it was 2.5%; in assay [15], 6.11%; in [16] it was 2.14%; in [17], 6.36%; in assay [18], 1.18%. Further, the values for the inhibition in [19] and in [20] were 5.39% and 1.24%, respectively.
